# Results as given in the supplement of paper PMC9262897, “Low-cost anti-mycobacterial drug discovery using engineered E. coli” (Nature Communications, 2022).
# Counter-ions that a name gives are not always drawn. ± gives the standard deviation of the averaged measurements.
# Experiments:
# Assay in all cases: growth (OD600 after 10 h); higher = more growth (less inhibition)
# [1] = system: E. coli TESEC Alr+ wild-type control; details: compound 0.1 mM; raw OD600 reference: median of DMSO wells 0.241, cell-free background 0.041
# Protocol: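 TESEC Mtb Alr E. coli, or the Alr+ wild-type control, in 384-well plates with Prestwick library compounds at 0.1 mM and 1% DMSO, across arabinose induction levels of 1E3 to 1E7 nM. Growth is read as OD600 after 10 h at 37 °C in triplicate biological replicates.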
# E. coli TESEC Mtb Asd = details: compound 0.1 mM
# Protocol: (§1)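 TESEC E. coli strains in which the native enzyme is deleted and replaced by arabinose-inducible Mtb Asd, DapB, CysH or TrpD, each grown in its selective medium. Strains were screened against the Prestwick library at 0.1 mM and 1% DMSO in 384-well format at low and high arabinose induction. Growth is read as OD600 after 10 h in triplicate.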
# E. coli TESEC Mtb DapB = details: compound 0.1 mM
# Protocol: as §1
# [2] = system: E. coli TESEC Alr+ wild-type control; details: compound 0.1 mM; raw OD600 reference: median of DMSO wells 0.49, cell-free background 0.052
# Protocol: (§2)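 TESEC Mtb Alr E. coli (ΔaraC ΔtolC ΔentC Δalr ΔdadX, arabinose-inducible Mtb Alr) or the Alr+ wild-type control strain, grown in defined M9-fructose medium without D-alanine in 96-well plates with Prestwick library compounds at 0.1 mM and 1% DMSO. Low Alr induction is 0.1 µM arabinose and high induction is 10 mM arabinose.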
# E. coli TESEC Mtb Alr = details: compound 0.1 mM
# Protocol: as §2
# [3] = arabinose induction (level): High, raw OD600 reference: median of DMSO wells 0.331, cell-free background 0.041
# [4] = arabinose induction (level): Low, raw OD600 reference: median of DMSO wells 0.417, cell-free background 0.041
# [5] = arabinose induction (level): High, raw OD600 reference: median of DMSO wells […], cell-free background 0.041
# [6] = arabinose induction (level): Low, raw OD600 reference: median of DMSO wells 0.227, cell-free background 0.041
# [7] = arabinose 100 nM, raw OD600 reference: median of DMSO wells 0.413, cell-free background 0.052
# [8] = arabinose 10000000 nM, raw OD600 reference: median of DMSO wells […], cell-free background 0.052
SMILES,growth [1],growth (E. coli TESEC Mtb Asd; [3]),growth (E. coli TESEC Mtb Asd; [4]),growth (E. coli TESEC Mtb DapB; [5]),growth (E. coli TESEC Mtb DapB; [6]),growth [2],growth (E. coli TESEC Mtb Alr; [7]),growth (E. coli TESEC Mtb Alr; [8])
CC(C)OC(=O)C(C)(C)Oc1ccc(C(=O)c2ccc(Cl)cc2)cc1 [Fenofibrate],0.219 ± 0.0026,0.298 ± 0.013,0.397 ± 0.039,0.176 ± 0.015,0.215 ± 0.037,0.469 ± 0.026,0.401 ± 0.016,0.089 ± 0.01
NC(Cc1cc(I)c(Oc2cc(I)c(O)c(I)c2)c(I)c1)C(=O)O (stereo not drawn) [Thyroxine (L)],0.169 ± 0.0037,0.354 ± 0.0042,0.292 ± 0.042,0.206 ± 0.008,0.243 ± 0.013,0.469 ± 0.018,0.369 ± 0.034,0.359 ± 0.019
CC(=O)/N=c1/sc(S(N)(=O)=O)nn1C [Methazolamide],0.247 ± 0.0057,0.342 ± 0.034,0.447 ± 0.02,0.207 ± 0.013,0.228 ± 0.01,0.438 ± 0.049,0.397 ± 0.012,0.348 ± 0.027
CC(C)NNC(=O)c1ccncc1 [Iproniazide phosphate],0.253 ± 0.0043,0.359 ± 0.057,0.43 ± 0.014,0.199 ± 0.02,0.223 ± 0.034,0.496 ± 0.095,0.417 ± 0.007,0.374 ± 0.011
Nc1ncnc2c1ncn2C1OC(COP(=O)(O)O)C(O)C1O (stereo not drawn) [Adenosine 5'-monophosphate monohydrate],0.26 ± 0.015,0.276 ± 0.078,0.336 ± 0.058,0.214 ± 0.0055,0.25 ± 0.071,0.569 ± 0.09,0.374 ± 0.033,0.363 ± 0.013
C[C@@H](O)[C@H]1C(=O)N2C(C(=O)O)=C(SCCNC=N)C[C@H]12 [Imipenem],0.216 ± 0.0037,0.296 ± 0.1,0.37 ± 0.065,0.198 ± 0.012,0.231 ± 0.015,0.271 ± 0.022,0.165 ± 0.11,0.111 ± 0.011
CC(C)N1CCN(c2ccc(OCC3COC(Cn4cncn4)(c4ccc(Cl)cc4Cl)O3)cc2)CC1 (stereo not drawn) [Terconazole],0.193 ± 0.011,0.252 ± 0.021,0.397 ± 0.14,0.198 ± 0.0065,0.223 ± 0.011,0.462 ± 0.031,0.412 ± 0.014,0.315 ± 0.019
CC(CCc1ccc(O)cc1)NCCc1ccc(O)c(O)c1 (stereo not drawn) [Dobutamine hydrochloride],0.116 ± 0.0039,0.176 ± 0.006,0.165 ± 0.029,0.19 ± 0.02,0.167 ± 0.02,0.539 ± 0.008,0.409 ± 0.0099,0.343 ± 0.018
COc1cc2ncnc(Nc3ccc(F)c(Cl)c3)c2cc1OCCCN1CCOCC1 [Gefitinib],0.206 ± 0.013,0.261 ± 0.026,0.454 ± 0.038,0.207 ± 0.012,0.246 ± 0.0095,0.496 ± 0.03,0.284 ± 0.2,0.0533 ± 0.0025
Nc1ccc(S(=O)(=O)Nc2cnc3ccccc3n2)cc1 [Sulfaquinoxaline sodium salt],0.221 ± 0.0039,0.289 ± 0.073,0.396 ± 0.028,0.181 ± 0.012,0.204 ± 0.022,0.47 ± 0.082,0.419 ± 0.0091,0.297 ± 0.0077
CCC1(c2ccccc2)C(=O)NCNC1=O [Primidone],0.243 ± 0.011,0.448 ± 0.024,0.463 ± 0.043,0.208 ± 0.014,0.249 ± 0.013,0.567 ± 0.028,0.408 ± 0.015,0.333 ± 0.0042
N=C(N)NC(=O)Cc1c(Cl)cccc1Cl [Guanfacine hydrochloride],0.241 ± 0.0058,0.43 ± 0.13,0.444 ± 0.018,0.19 ± 0.015,0.214 ± 0.026,0.485 ± 0.018,0.406 ± 0.0086,0.329 ± 0.018
CC(=O)Nc1nnc(S(N)(=O)=O)s1 [Acetazolamide],0.249 ± 0.017,0.361 ± 0.014,0.394 ± 0.051,0.211 ± 0.015,0.253 ± 0.077,0.436 ± 0.042,0.408 ± 0.011,0.317 ± 0.05
COc1ccc2[nH]cc(CCNC(C)=O)c2c1 [Melatonin],0.246 ± 0.0061,0.252 ± 0.066,0.348 ± 0.11,0.202 ± 0.026,0.23 ± 0.026,0.521 ± 0.086,0.409 ± 0.01,0.354 ± 0.013
CCOC(=O)c1ccc(N)cc1 [Benzocaine],0.249 ± 0.0072,0.469 ± 0.013,0.453 ± 0.027,0.212 ± 0.013,0.24 ± 0.034,0.432 ± 0.0086,0.4093 ± 0.00068,0.323 ± 0.018
Nc1ncn(C2OC(CO)C(O)C2O)c(=O)n1 (stereo not drawn) [Azacytidine-5],0.093 ± 0.0029,0.125 ± 0.0088,0.192 ± 0.065,0.199 ± 0.03,0.193 ± 0.027,0.4795 ± 0.0037,0.385 ± 0.022,0.066 ± 0.0049
COc1ccc(OC)c(C(O)CNC(=O)CN)c1 (stereo not drawn) [Midodrine hydrochloride],0.243 ± 0.0087,0.4 ± 0.017,0.505 ± 0.02,0.188 ± 0.0075,0.25 ± 0.046,0.482 ± 0.043,0.424 ± 0.0079,0.341 ± 0.008
Cc1cccc(C)c1NC(=O)CN1CCN(CCCC(c2ccc(F)cc2)c2ccc(F)cc2)CC1 [Lidoflazine],0.239 ± 0.0079,0.333 ± 0.059,0.361 ± 0.11,0.232 ± 0.026,0.227 ± 0.015,0.563 ± 0.013,0.4122 ± 0.0027,0.379 ± 0.012
CN[C@@H]1[C@H](O[C@H]2[C@H](O[C@H]3[C@H](O)[C@@H](O)[C@H](N=C(N)N)[C@@H](O)[C@@H]3N=C(N)N)O[C@@H](C)[C@]2(O)C=O)O[C@@H](CO)[C@H](O)[C@H]1O [Streptomycin sulfate],0.04117 ± 5.8e-05,0.0611 ± 0.0021,0.0528 ± 0.00084,0.108 ± 0.048,0.0695 ± 0.0084,0.0543 ± 0.00036,0.0665 ± 0.0098,0.05093 ± 0.00012
OCCN1CCN(CC/C=C2/c3ccccc3Sc3ccc(Cl)cc32)CC1 [Zuclopenthixol dihydrochloride],0.0505 ± 0.0052,0.205 ± 0.043,0.215 ± 0.011,0.179 ± 0.029,0.186 ± 0.038,0.049 ± 0.0005,0.156 ± 0.19,0.0523 ± 0.0015
CCN1CCC[C@H]1CNC(=O)c1c(O)c(Cl)cc(Cl)c1OC [Raclopride],0.173 ± 0.014,0.13 ± 0.013,0.133 ± 0.014,0.173 ± 0.013,0.166 ± 0.019,0.391 ± 0.075,0.395 ± 0.038,0.175 ± 0.027
